Drawing on PubChem BioAssay AID652094 (National Center for Advancing Translational Sciences (NCATS), 2013), this text covers outcome for 1 molecule.

Calls of active or inactive are those of the source.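 Rule for the calls: active = lower glucosylceramide lipid buildup in Gaucher patient macrophages after compound treatment; inactive = the rest.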

The assay can be described thus: Extended Characterization of Activators of N370S glucocerebrosidase as a Potential Chaperone Treatment of Gaucher Disease: Quantification of GlcCer accumulation in Gaucher macrophages. The conditions noted are these: Gaucher patient macrophages, GlcCer-BODIPY accumulation fluorescence. An excerpt: Glucocerebrosidase (GCase) catalyzes the hydrolysis of beta-glucocerebroside (GC) to glucose and ceramide in lysosomes. Mutations in the glucocerebrosidase gene result in Gaucher disease, an autosomal recessive lysosomal storage disorder. Many of the mutations encountered in patients with Gaucher disease are missense alterations that may cause misfolding, decreased stability and/or mistrafficking of this lysosomal protein. […] These inhibitors include iminosugar analogs and other inhibitors that were discovered as part of previous work. However, the enhancement of enzyme activity by the chaperone action of an enzyme inhibitor must be balanced against the direct inhibition of the enzyme. […] In this extended characterization of our probe, we have further characterized the activity of probes in relevant models of Gaucher disease. This assay attempts to quantitate GC concentration in patient-derived macrophages following compound incubation. NIH Chemical Genomics Center [NCGC] NIH Molecular Libraries Probe Production Centers Network [MLPCN] […]
In order to quantify macrophage GlcCer accumulation, erythrocyte ghosts were labeled with N-[11- (dipyrrometheneboron difluoride) undecanoyl]-D-Glucosyl-beta1-1'-D-erythro-sphingosine (C11 TopFluor Glucosyl Ceramide) (Avanti Polar Lipid) for 30 min at 37 degrees C and fluorescence measured at 495/503 nm on a Victor 1420 multi-label counter (PerkinElmer).
Take `C#Cc1ccc(NC(=O)c2cnn3c(C)cc(C)nc23)cc1`: the outcome is “active; decreased”.
